Source: PubChem BioAssay AID1159580 (chemical genetic matrix, 2015)
Among all 5,500 compounds or so, about 2,000 (36%) were called active. About 18% were inconclusive and are not listed. Rule as the data show it: active = normalized growth mostly below about 0.91 (no sharp cut-off); inconclusive = no clear call, values can overlap the other calls; inactive = mostly above about 0.92. The list shows a part of the results.

Assay: chemical genetic growth profiling, strain panel (AID 1159580);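 also: tested at 20 µM; growth read once vehicle control cultures reached saturation at 30 °C; 1 = growth at the plate median or of vehicle wells; lower values mean less growth of the strain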
Conditions: growth OD

Measured: normalized growth

COc1cc(NS(=O)(=O)c2ccc(N)cc2)ncn1
inactive: S. cerevisiae deletion strains, locus YJR075W, strain HOC1, stronger effect = lower value 0.984 | S. cerevisiae deletion strains, locus YKL009W, strain mrt4, stronger effect = lower value 0.982 | S. cerevisiae deletion strains, locus YKL068W, stronger effect = lower value 0.986 | S. cerevisiae deletion strains, locus YKL085W, strain MDH1 (second series), stronger effect = lower value 0.991 | S. cerevisiae deletion strains, locus YKL085W, strain MDH1, stronger effect = lower value 0.991 | S. cerevisiae deletion strains, locus YKL160W, strain elf1, stronger effect = lower value 0.98 | S. cerevisiae deletion strains, locus YKL190W, strain CNB1, stronger effect = lower value 0.978 | S. cerevisiae deletion strains, locus YKR001C, strain vps1, stronger effect = lower value 0.986 | S. cerevisiae deletion strains, locus YKR026C, strain gcn3, stronger effect = lower value 0.968 | S. cerevisiae deletion strains, locus YKR091W, strain srl3, stronger effect = lower value 0.99 | S. cerevisiae deletion strains, locus YLL001W, strain dnm1, stronger effect = lower value 0.974 | S. cerevisiae deletion strains, locus YLL026W, stronger effect = lower value 0.985 | S. cerevisiae deletion strains, locus YLL041C, strain sdh2, stronger effect = lower value 0.982 | S. cerevisiae deletion strains, locus YLR027C, strain aat2, stronger effect = lower value 0.988 | S. cerevisiae deletion strains, locus YLR039C, strain RIC1, stronger effect = lower value 1.02 | S. cerevisiae deletion strains, locus YLR058C, strain SHM2, stronger effect = lower value 0.972 | S. cerevisiae deletion strains, locus YLR102C, strain apc9, stronger effect = lower value 0.986 | S. cerevisiae deletion strains, locus YLR113W, strain HOG1, stronger effect = lower value 0.949 | S. cerevisiae deletion strains, locus YLR221C, strain rsa3, stronger effect = lower value 0.985 | S. cerevisiae deletion strains, locus YLR258W, strain gsy2, stronger effect = lower value 0.979 | S. cerevisiae deletion strains, locus YLR262C, strain YPT6 (second series), stronger effect = lower value 0.985 | S. cerevisiae deletion strains, locus YLR262C, strain YPT6, stronger effect = lower value 1.02 | S. cerevisiae deletion strains, locus YLR268W, strain sec22, stronger effect = lower value 0.948 | S. cerevisiae deletion strains, locus YLR320W, strain mms22, stronger effect = lower value 0.979 | S. cerevisiae deletion strains, locus YLR330W, strain CHS5, stronger effect = lower value 0.998 | S. cerevisiae deletion strains, locus YLR342W, strain FKS1 (second series), stronger effect = lower value 1.04 | S. cerevisiae deletion strains, locus YLR342W, strain FKS1, stronger effect = lower value 1.02 | S. cerevisiae deletion strains, locus YLR357W, strain rsc2, stronger effect = lower value 0.93 | S. cerevisiae deletion strains, locus YLR370C, strain arc18, stronger effect = lower value 0.979 | S. cerevisiae deletion strains, locus YLR371W, strain rom2, stronger effect = lower value 0.992 | S. cerevisiae deletion strains, locus YLR384C, strain iki3, stronger effect = lower value 0.974 | S. cerevisiae deletion strains, locus YLR418C, strain cdc73, stronger effect = lower value 0.983 | S. cerevisiae deletion strains, locus YML016C, strain PPZ1, stronger effect = lower value 0.992 | S. cerevisiae deletion strains, locus YML032C, strain rad52, stronger effect = lower value 0.991 | S. cerevisiae deletion strains, locus YML120C, strain ndi1, stronger effect = lower value 1.01 | S. cerevisiae deletion strains, locus YML124C, strain tub3, stronger effect = lower value 0.988 | S. cerevisiae deletion strains, locus YMR058W, strain fet3, stronger effect = lower value 0.993 | S. cerevisiae deletion strains, locus YMR078C, strain ctf18, stronger effect = lower value 0.981 | S. cerevisiae deletion strains, locus YMR125W, strain sto1, stronger effect = lower value 0.963 | S. cerevisiae deletion strains, locus YMR129W, stronger effect = lower value 0.996 | S. cerevisiae deletion strains, locus YMR205C, strain PFK2, stronger effect = lower value 0.992 | S. cerevisiae deletion strains, locus YMR223W, strain ubp8, stronger effect = lower value 0.981 | S. cerevisiae deletion strains, locus YMR231W, strain pep5, stronger effect = lower value 0.975 | S. cerevisiae deletion strains, locus YMR263W, strain SAP30, stronger effect = lower value 0.982 | S. cerevisiae deletion strains, locus YMR307W, strain GAS1, stronger effect = lower value 1.1 | S. cerevisiae deletion strains, locus YNL067W, strain RPL9B, stronger effect = lower value 0.981 | S. cerevisiae deletion strains, locus YNL071W, strain lat1, stronger effect = lower value 0.969 | S. cerevisiae deletion strains, locus YNL153C, strain GIM3, stronger effect = lower value 0.965 | S. cerevisiae deletion strains, locus YNL183C, strain NPR1, stronger effect = lower value 0.933 | S. cerevisiae deletion strains, locus YNL209W, strain ssb2, stronger effect = lower value 0.975 | S. cerevisiae deletion strains, locus YNL233W, strain BNI4, stronger effect = lower value 0.987 | S. cerevisiae deletion strains, locus YNL248C, strain rpa49, stronger effect = lower value 0.931 | S. cerevisiae deletion strains, locus YNL250W, strain rad50, stronger effect = lower value 0.979 | S. cerevisiae deletion strains, locus YNL271C, strain bni1, stronger effect = lower value 0.992 | S. cerevisiae deletion strains, locus YNL298W, strain CLA4, stronger effect = lower value 0.983 | S. cerevisiae deletion strains, locus YNL307C, strain MCK1, stronger effect = lower value 0.979 | S. cerevisiae deletion strains, locus YNL322C, strain KRE1 (second series), stronger effect = lower value 0.955 | S. cerevisiae deletion strains, locus YNL322C, strain KRE1, stronger effect = lower value 0.991 | S. cerevisiae deletion strains, locus YNR049C, strain mso1, stronger effect = lower value 0.979 | S. cerevisiae deletion strains, locus YNR052C, strain pop2, stronger effect = lower value 0.987 | S. cerevisiae deletion strains, locus YOL006C, strain TOP1, stronger effect = lower value 0.965 | S. cerevisiae deletion strains, locus YOL012C, strain htz1 1.08 | S. cerevisiae deletion strains, locus YOL147C, strain pex11, stronger effect = lower value 0.982 | S. cerevisiae deletion strains, locus YOR001W, strain rrp6, stronger effect = lower value 0.998 | S. cerevisiae deletion strains, locus YOR061W, strain CKA2, stronger effect = lower value 0.961 | S. cerevisiae deletion strains, locus YOR069W, strain VPS5, stronger effect = lower value 0.992 | S. cerevisiae deletion strains, locus YOR070C, strain gyp1, stronger effect = lower value 0.984 | S. cerevisiae deletion strains, locus YOR080W, strain dia2, stronger effect = lower value 0.977 | S. cerevisiae deletion strains, locus YOR083W, strain WHI5, stronger effect = lower value 0.989 | S. cerevisiae deletion strains, locus YOR106W, strain vam3, stronger effect = lower value 0.981 | S. cerevisiae deletion strains, locus YOR136W, strain idh2, stronger effect = lower value 0.981 | S. cerevisiae deletion strains, locus YOR144C, strain elg1, stronger effect = lower value 0.982 | S. cerevisiae deletion strains, locus YOR184W, strain ser1, stronger effect = lower value 0.989 | S. cerevisiae deletion strains, locus YOR231W, strain MKK1, stronger effect = lower value 0.97 | S. cerevisiae deletion strains, locus YOR265W, strain rbl2, stronger effect = lower value 0.991 | S. cerevisiae deletion strains, locus YOR270C, strain vph1, stronger effect = lower value 0.95 | S. cerevisiae deletion strains, locus YOR290C, strain snf2, stronger effect = lower value 0.976 | S. cerevisiae deletion strains, locus YOR316C, strain cot1, stronger effect = lower value 0.982 | S. cerevisiae deletion strains, locus YPL051W, strain arl3, stronger effect = lower value 0.981 | S. cerevisiae deletion strains, locus YPL055C, strain LGE1, stronger effect = lower value 0.92 | S. cerevisiae deletion strains, locus YPL078C, strain atp4, stronger effect = lower value 0.988 | S. cerevisiae deletion strains, locus YPL106C, strain sse1, stronger effect = lower value 0.969 | S. cerevisiae deletion strains, locus YPL240C, strain hsp82, stronger effect = lower value 0.997 | S. cerevisiae deletion strains, locus YPL256C, strain CLN2, stronger effect = lower value 0.974 | S. cerevisiae deletion strains, locus YPR119W, strain clb2, stronger effect = lower value 0.982 | S. cerevisiae deletion strains, locus YPR141C, strain kar3, stronger effect = lower value 0.97 | S. cerevisiae deletion strains, locus YPR163C, strain tif3, stronger effect = lower value 0.985 | S. cerevisiae deletion strains, locus YPR167C, strain met16, stronger effect = lower value 0.994 | S. cerevisiae deletion strains, strain wtn01, stronger effect = lower value 0.981 | S. cerevisiae strains, strain wild type, stronger effect = lower value 0.981
